Source: PubChem BioAssay
The list shows a part of the results. Unmarked numbers belong to inactive results. Active and inactive are the calls of the source.

What was measured:
[1] = biological target: Inward rectifier potassium channel 2 (Mus musculus) (UniProt P35561); test: mouse Kir2.1 channel blockers, retest, confirmation, cell-based, FluxOR thallium flux, duplicate (AID 2032;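 active means Primary-screen hit whose thallium flux fell at least 3 control SD below untreated wells in both duplicates, with normal baseline fluorescence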); details: Kir2.1-expressing cells, FluxOR thallium flux fluorescence, at 10 µM; hits give low values
Chain of Inward rectifier potassium channel 2 (Mus musculus) (P35561 whole entry, looked up): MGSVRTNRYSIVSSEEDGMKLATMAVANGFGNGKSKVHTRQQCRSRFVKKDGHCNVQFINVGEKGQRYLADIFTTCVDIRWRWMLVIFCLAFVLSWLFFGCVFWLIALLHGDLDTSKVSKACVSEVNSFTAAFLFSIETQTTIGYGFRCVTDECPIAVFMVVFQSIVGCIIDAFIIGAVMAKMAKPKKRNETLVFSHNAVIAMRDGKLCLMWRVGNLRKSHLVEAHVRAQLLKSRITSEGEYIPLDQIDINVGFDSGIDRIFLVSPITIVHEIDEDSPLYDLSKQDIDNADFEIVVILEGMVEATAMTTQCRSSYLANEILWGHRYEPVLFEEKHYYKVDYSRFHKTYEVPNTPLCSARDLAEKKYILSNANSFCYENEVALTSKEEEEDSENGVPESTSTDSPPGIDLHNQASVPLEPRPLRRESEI

[2] = nonspecific thallium flux effects in parental HEK293 cells, confirmation, counter-screen for Kir2.1 inhibitor project, cell-based, FluxOR thallium flux, duplicate, single concentration (AID 2105); details: FluxOR thallium flux fluorescence, at 10 µM; 0% = unstimulated blank wells;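 on FluxOR signal as % of negative control (100 = no effect): percent is based on the flux ratio of peak minus minimum fluorescence over baseline F0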
[3] = nonspecific thallium flux increase in parental CHO-K1, confirmation, counter-screen for KCNQ2 potentiator project, cell-based, FluxOR thallium flux, duplicate (AID 2282;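 active means signal rise of at least 3 SD above the untreated control mean, in both duplicate wells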;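 further: counter screen of KCNQ2 potentiator hits so any rise reflects channel-independent effects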); details: parental CHO-K1 cells, FluxOR thallium flux fluorescence; at 10 µM; hits give high values; zero = vehicle mean+3SD, 100% = vehicle-minus-blank window
[4] = biological target: Potassium voltage-gated channel subfamily KQT member 1 (Homo sapiens) (UniProt P51787); test: human KCNQ1 channel potentiation off-target, confirmation, selectivity assay for KCNQ2 potentiator project, cell-based, CHO, FluxOR thallium flux (AID 2283;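 active means fluorescence ratio rise of at least 3 SD of vehicle wells above their mean, in both replicate wells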;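 further: 0% = vehicle mean plus 3 SD and 100% = vehicle minus unstimulated blank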); details: CHO KCNQ1 stable, FluxOR thallium flux fluorescence; at 10 µM; hits give high values; beyond 3SD, as % of vehicle-control signal
Chain of Potassium voltage-gated channel subfamily KQT member 1 (Homo sapiens) (P51787 whole entry, looked up): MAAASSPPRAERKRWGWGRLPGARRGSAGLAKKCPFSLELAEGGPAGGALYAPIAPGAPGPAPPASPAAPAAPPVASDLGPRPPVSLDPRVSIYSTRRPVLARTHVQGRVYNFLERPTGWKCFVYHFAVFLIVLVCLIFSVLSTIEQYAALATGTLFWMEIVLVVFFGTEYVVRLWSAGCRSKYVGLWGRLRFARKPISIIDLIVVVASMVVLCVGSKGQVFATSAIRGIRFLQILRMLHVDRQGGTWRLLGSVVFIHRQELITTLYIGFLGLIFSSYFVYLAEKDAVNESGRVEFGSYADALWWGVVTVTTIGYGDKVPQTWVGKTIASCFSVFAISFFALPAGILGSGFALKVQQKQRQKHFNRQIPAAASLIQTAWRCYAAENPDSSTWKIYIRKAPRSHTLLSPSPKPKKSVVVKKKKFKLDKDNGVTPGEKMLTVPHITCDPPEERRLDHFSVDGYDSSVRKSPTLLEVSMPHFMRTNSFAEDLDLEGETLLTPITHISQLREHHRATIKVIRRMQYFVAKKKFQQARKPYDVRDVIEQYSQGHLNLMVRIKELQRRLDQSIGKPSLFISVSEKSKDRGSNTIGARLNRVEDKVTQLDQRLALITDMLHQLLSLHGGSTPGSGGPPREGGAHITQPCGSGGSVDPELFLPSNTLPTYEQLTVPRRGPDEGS

[5] = biological target: Potassium voltage-gated channel subfamily KQT member 2 (Rattus norvegicus) (UniProt O88943); test: rat KCNQ2 channel potentiators, confirmation, cell-based, CHO, FluxOR thallium flux, duplicate (AID 2287;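 active means fluorescence ratio rising 3 SD or more over the vehicle control mean in both replicates, plus primary screen hit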;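 further: peak minus minimum thallium fluorescence divided by baseline after K/Tl stimulus; 0% = vehicle mean plus 3 SD and 100% = vehicle minus unstimulated blank difference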); details: CHO-KCNQ2 cells, FluxOR thallium flux fluorescence; at 10 µM; hits give high values
[6] = biological target: Inward rectifier potassium channel 2 (Mus musculus) (UniProt P35561); test: PubChem AID 2345; details: HEK293 Kir2.1, FluxOR thallium flux fluorescence; at 10 µM; hits give high values;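 further: 0% = vehicle mean plus 3 SD and 100% = vehicle minus no-stimulus blank window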
[7] = biological target: Voltage-gated inwardly rectifying potassium channel KCNH2 (Homo sapiens) (UniProt Q12809); test: hERG channel inhibition, counter-screen for Kir2.1 inhibitor project, cell-based, thallium flux (AID 2236; call rule not given here;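 further: host cells are CHO cells stably expressing hERG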); details: hERG-expressing cells, at 10 µM; hits give high values
Chain of Voltage-gated inwardly rectifying potassium channel KCNH2 (Homo sapiens) (Q12809 whole entry, looked up): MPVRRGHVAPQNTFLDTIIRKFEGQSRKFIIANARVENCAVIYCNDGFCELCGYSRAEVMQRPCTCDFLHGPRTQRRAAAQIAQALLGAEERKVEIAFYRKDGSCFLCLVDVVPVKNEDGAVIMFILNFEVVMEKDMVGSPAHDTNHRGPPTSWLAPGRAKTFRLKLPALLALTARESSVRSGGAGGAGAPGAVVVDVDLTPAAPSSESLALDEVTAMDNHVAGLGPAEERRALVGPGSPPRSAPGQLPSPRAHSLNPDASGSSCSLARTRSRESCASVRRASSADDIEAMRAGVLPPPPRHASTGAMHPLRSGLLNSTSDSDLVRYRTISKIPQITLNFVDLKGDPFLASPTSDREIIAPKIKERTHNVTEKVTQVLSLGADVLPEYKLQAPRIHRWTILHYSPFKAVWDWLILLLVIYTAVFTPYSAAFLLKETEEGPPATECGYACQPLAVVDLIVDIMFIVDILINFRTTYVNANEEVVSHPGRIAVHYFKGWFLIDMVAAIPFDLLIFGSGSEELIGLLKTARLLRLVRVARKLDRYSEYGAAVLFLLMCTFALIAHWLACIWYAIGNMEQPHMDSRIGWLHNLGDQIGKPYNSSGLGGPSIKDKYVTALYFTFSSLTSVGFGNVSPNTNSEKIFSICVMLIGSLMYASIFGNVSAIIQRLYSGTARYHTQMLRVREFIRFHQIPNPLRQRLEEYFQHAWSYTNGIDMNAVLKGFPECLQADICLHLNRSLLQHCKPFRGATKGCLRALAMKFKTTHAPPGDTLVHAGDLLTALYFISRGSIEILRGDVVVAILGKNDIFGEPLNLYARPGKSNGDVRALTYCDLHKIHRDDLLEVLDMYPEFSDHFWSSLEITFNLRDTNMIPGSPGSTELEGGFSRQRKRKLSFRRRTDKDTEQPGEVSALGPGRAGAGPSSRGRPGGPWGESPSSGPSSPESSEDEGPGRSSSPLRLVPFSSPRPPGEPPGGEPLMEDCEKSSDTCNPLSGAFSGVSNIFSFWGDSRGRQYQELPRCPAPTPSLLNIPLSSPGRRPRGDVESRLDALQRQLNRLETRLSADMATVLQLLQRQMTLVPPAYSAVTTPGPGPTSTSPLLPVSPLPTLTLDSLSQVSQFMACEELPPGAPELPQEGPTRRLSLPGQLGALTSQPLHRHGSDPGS

[8] = biological target: Potassium channel subfamily K member 9 (Homo sapiens) (UniProt Q9NPC2); test: KCNK9 channel inhibition, selectivity assay for Kir2.1 inhibitor project, cell-based (AID 2329; call rule not given here); details: KCNK9-expressing cells, ion flux inhibition, at 10 µM; hits give high values
[9] = biological target: Inward rectifier potassium channel 2 (Mus musculus) (UniProt P35561); test: mouse Kir2.1 channel blockers, Kir2.1 inhibitor project, cell-based, secondary, automated electrophysiology (AID 463252; call rule not given here); details: Kir2.1 cells, automated patch-clamp current inhibition, at 25 µM; hits give high values
[10] = biological target: Potassium voltage-gated channel subfamily KQT member 2 (Rattus norvegicus) (UniProt O88943); test: potentiators of retigabine-insensitive KCNQ2 W236L, mechanism study for KCNQ2 potentiator project, cell-based, rat KCNQ2 W236L, CHO, automated patch clamp (AID 2558;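 active means current increase at least 3 SD of the untreated controls above them in both duplicate recordings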); details: at 25 µM; outcome: automated patch clamp current

## CCN(CC)CCC(c1ccc2c(c1)OCO2)c1c(OC)cc(OC)c2c(-c3ccccc3)cc(=O)oc12 (centres undefined)
[1]
  Tl flux remaining, % of negative control (hits give low values): 65.5% (active)
[2]
  outcome: inactive

## c1ccc(CSc2nnc(-c3ccco3)n2Cc2ccccc2)cc1
[1]
  Tl flux remaining, % of negative control (hits give low values): 54% (active)
[2]
  outcome: inactive

## O=C(Cc1c[nH]c2ccccc12)OCCOC(=O)Cc1c[nH]c2ccccc12
[1]
  Tl flux remaining, % of negative control (hits give low values): 48.5% (active)
[2]
  outcome: inactive

## CCCCOC(=O)Cn1c(=O)n(CC(=O)OCCCC)c2cc(C)ccc21
[1]
  outcome: inactive
[2]
  outcome: inactive

## CCCCCCCCCCOC(=O)Cn1c(COc2ccc(C)cc2)[n+](C)c2ccccc21
[1]
  outcome: inactive
[2]
  outcome: inactive

## COc1cccc(CNCCc2c[nH]c3ccccc23)c1OCc1ccccc1F
[1]
  Tl flux remaining, % of negative control (hits give low values): 23.5% (active)
[2]
  outcome: inactive

## Clc1c(OCCCn2ccnc2)ccc2ccccc12
[1]
  outcome: inactive
[2]
  outcome: inactive

## CC1COc2ccccc2N1S(=O)(=O)c1ccccc1 (centres undefined)
[1]
  Tl flux remaining, % of negative control (hits give low values): 60% (active)
[2]
  outcome: inactive

## CCCCCCCCn1c2c(c(=N)c3c1CCC3)CCCC2
[1]
  Tl flux remaining, % of negative control (hits give low values): 10% (active)
[2]
  outcome: inactive

## COc1ccccc1-c1n[nH]c2c1[C@H](C)CC[C@H]2C(C)C
[1]
  outcome: inactive
[2]
  outcome: inactive

## COc1cc(/C=N/O)cc(Br)c1OS(=O)(=O)c1ccc(C)cc1
[1]
  Tl flux remaining, % of negative control (hits give low values): 57.5% (active)
[2]
  outcome: inactive

## CN(Cc1ccccc1)CC(O)COc1ccc(CNCc2cc3ccccc3s2)cc1 (centres undefined)
[1]
  Tl flux remaining, % of negative control (hits give low values): 33.5% (active)
[2]
  FluxOR signal as % of negative control (100 = no effect): 74.5% (active)

## Cn1c(SCC(=O)N2CCCc3ccccc32)nc2ccccc2c1=O
[1]
  Tl flux remaining, % of negative control (hits give low values): 71.5% (active)
[2]
  FluxOR signal as % of negative control (100 = no effect): 66.5% (active)

## OCCNCc1cccc(OCc2ccccc2Cl)c1
[1]
  Tl flux remaining, % of negative control (hits give low values): 62% (active)
[2]
  outcome: inactive

## Cc1ccc(-c2nn(-c3ccccc3)cc2/C=C2\SC(=S)N(CCCCCC(=O)O)C2=O)o1
[1]
  outcome: inactive
[2]
  FluxOR signal as % of negative control (100 = no effect): 75% (active)

## CN(Cc1ccccc1)C(=O)CCc1ccccc1
[1]
  outcome: inactive
[2]
  outcome: inactive

## CCC(=O)OCc1c(C(F)(F)F)nn(C)c1Oc1cccc(C(F)(F)F)c1
[1]
  outcome: inactive
[2]
  outcome: inactive

## CCCOc1ccc(C(=O)C(CCC(CNCC)C(=O)c2ccc(OCCC)cc2)CNCC)cc1 (centres undefined)
[1]
  Tl flux remaining, % of negative control (hits give low values): 48% (active)
[2]
  outcome: inactive

## COc1ccc2c(c1)C=CC1(O2)N(CCO)c2ccccc2C1(C)C (centres undefined)
[1]
  outcome: inactive
[2]
  FluxOR signal as % of negative control (100 = no effect): 53.5% (active)

## CC(C)(c1ccccc1)c1ccc(OCCN2CCCC2)cc1
[1]
  Tl flux remaining, % of negative control (hits give low values): 44% (active)
[2]
  outcome: inactive

## O=C(CCl)N(Cc1cccc([N+](=O)[O-])c1)c1cccc(Cl)c1
[1]
  outcome: inactive
[2]
  outcome: inactive

## COc1ccc(Nc2ncnc3sc(C)cc23)cc1
[1]
  outcome: inactive
[2]
  outcome: inactive

## COc1ccc(CCC(C)N2CCc3ccccc3C2)cc1 (centres undefined)
[1]
  Tl flux remaining, % of negative control (hits give low values): 25.5% (active)
[2]
  outcome: inactive

## COc1ccc(F)c(-c2nc(CN3CCC(c4ccccc4)CC3)c(C)o2)c1
[1]
  Tl flux remaining, % of negative control (hits give low values): 45.5% (active)
[2]
  outcome: inactive

## C(=C\c1ccccc1)/CSc1nnc(-c2cccnc2)n1Cc1ccco1
[1]
  Tl flux remaining, % of negative control (hits give low values): 37% (active)
[2]
  outcome: inactive

## Cc1cc(C)c(C)c(S(=O)(=O)Nc2ccc(O)cc2)c1C
[1]
  Tl flux remaining, % of negative control (hits give low values): 65.5% (active)
[2]
  outcome: inactive

## COc1cc(CNCc2ccc(OC)c3ccccc23)cc(OC)c1OC
[1]
  Tl flux remaining, % of negative control (hits give low values): 51% (active)
[2]
  outcome: inactive

## COCCNC(=O)COc1ccc(N(C)S(=O)(=O)c2ccc3ccccc3c2)cc1
[1]
  Tl flux remaining, % of negative control (hits give low values): 58% (active)
[2]
  outcome: inactive

## CC(C)(C)c1cc2cccnc2n1Cc1cccc(F)c1
[1]
  Tl flux remaining, % of negative control (hits give low values): 72% (active)
[2]
  outcome: inactive

## CCn1cc(CCC(=O)NCc2ccc(F)cc2)c2ccccc21
[1]
  Tl flux remaining, % of negative control (hits give low values): 56.5% (active)
[2]
  outcome: inactive

## NC(N)=Nc1nc(-c2ccccc2)c2cc(Cl)ccc2n1
[1]
  outcome: inactive
[2]
  outcome: inactive

## CC12CN(Cc3ccccc3)CC(C)(CN(Cc3ccccc3)C1)C2=NO
[1]
  Tl flux remaining, % of negative control (hits give low values): 54.5% (active)
[2]
  outcome: inactive

## COc1ccc(C(CCNCc2ccccc2F)c2ccc(F)cc2)cc1 (centres undefined)
[1]
  Tl flux remaining, % of negative control (hits give low values): 39.5% (active)
[2]
  outcome: inactive

## CCCCCCCCCCOC(=O)Cn1c(COc2cccc(OC)c2)[n+](C)c2ccccc21
[1]
  outcome: inactive
[2]
  outcome: inactive

## CCC(Cc1ccccc1)NS(=O)(=O)c1ccc2c(c1)NC(=O)CS2 (centres undefined)
[1]
  Tl flux remaining, % of negative control (hits give low values): 62% (active)
[2]
  outcome: inactive

## CSc1c(SCc2ccccc2)cnn(Cc2ccccc2)c1=O
[1]
  outcome: inactive
[2]
  outcome: inactive

## CC1CN(C(=O)CCC(=O)NCCCN2CCC(Cc3ccccc3)CC2)c2cc(Cl)ccc2O1 (centres undefined)
[1]
  Tl flux remaining, % of negative control (hits give low values): 35.5% (active)
[2]
  outcome: inactive

## Clc1ccc(-c2cc(C3CCNCC3)[nH]n2)c(Cl)c1
[1]
  Tl flux remaining, % of negative control (hits give low values): 22.5% (active)
[2]
  outcome: inactive

## O=C(Nc1ccccc1Cl)/C(Cl)=C(\Cl)S(=O)c1ccccc1 (centres undefined)
[1]
  Tl flux remaining, % of negative control (hits give low values): 60.5% (active)
[2]
  FluxOR signal as % of negative control (100 = no effect): 57.5% (active)

## Cc1cc2cc3c(cc2nc1SCC(=O)Nc1c(C)cccc1C)CCC3
[1]
  outcome: inactive
[2]
  outcome: inactive
[3]
  activity increase over 3SD of controls: 20.3% (active)
[4]
  activation over 3SD threshold: 6.2% (active)
[5]
  potentiation, less the hit threshold: -22.8%
[6]
  activity over 3SD threshold: -19.1%

## CCOC(=O)NC(C(F)(F)F)(C(F)(F)F)P(=O)(c1ccccc1)c1ccccc1
[1]
  outcome: inactive
[2]
  outcome: inactive
[3]
  activity increase over 3SD of controls: -3.2%
[4]
  activation over 3SD threshold: -13.6%
[5]
  potentiation, less the hit threshold: -18.1%
[6]
  activity over 3SD threshold: -34.2%

## Cc1ccccc1C(=O)NCCN=C1NS(=O)(=O)c2ccccc21
[1]
  outcome: inactive
[2]
  outcome: inactive
[7]
  outcome: inactive
[8]
  outcome: inactive
[9]
  outcome: inactive

## Cc1[nH]n(-c2cccc(Cl)c2)c(=O)c1/C=N/n1c(C)nc2ccccc2c1=O
[1]
  outcome: inactive
[2]
  FluxOR signal as % of negative control (100 = no effect): 145% (active)
[3]
  activity increase over 3SD of controls: 36% (active)
[4]
  activation over 3SD threshold: -26.8%
[5]
  potentiation, less the hit threshold: 1.8% (active)
[6]
  activity over 3SD threshold: -35.9%
[10]
  outcome: inactive

## Cc1ccc(Nc2c3c(nc4ccccc24)CCC3)cc1
[1]
  Tl flux remaining, % of negative control (hits give low values): 16% (active)
[2]
  outcome: inactive
[7]
  inhibition: 61% (active)
[8]
  outcome: inactive
[9]
  inhibition: 83.9% (active)

## CC1(C)NC(=O)N(CCCCSc2ccc(Cl)cc2)C1=O
[1]
  Tl flux remaining, % of negative control (hits give low values): 46% (active)
[2]
  outcome: inactive
[7]
  outcome: inactive
[8]
  outcome: inactive
[9]
  inhibition: 40.8% (active)

## C/C=C(/C)C(=O)OC1Cc2c(ccc3ccc(=O)oc23)OC1(C)C (centres undefined)
[1]
  Tl flux remaining, % of negative control (hits give low values): 63% (active)
[2]
  outcome: inactive
[7]
  outcome: inactive
[8]
  outcome: inactive
[9]
  outcome: inactive

## COc1cccc(CN(C)CC(O)COC(c2ccccc2)c2ccccc2C)c1 (centres undefined)
[1]
  Tl flux remaining, % of negative control (hits give low values): 66% (active)
[2]
  outcome: inactive
